Pf growth 96h: inhibits malaria parasite growth, 96 h. P. falciparum luciferase reporter growth, 96 h. Potency, µM (highest dose often 28.7 µM), for the others: top-dose activity change, negative = inhibition, hits mostly inhibitors. 320,000 compounds, 6.9% hits; note: potency is the fitted concentration of half-maximal effect; % is set by controls: 0 for no effect and ±100 for the full control effect
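P. falciparum expressing integrated firefly luciferase grown in erythrocytes (2% hematocrit, 0.05% parasitemia final) with compounds for 96 hours at 37 C, 5% CO2. Growth inhibition read as loss of luminescence after adding luciferase detection reagent.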
Shiga inhibitor: inhibitors of Shiga toxin in Vero cells; Vero cells, Shiga toxin protein synthesis inhibition reporter; inhibition, % at 38.7 µM; 290,000 compounds, 9.2% hits; in the data active = inhibition mostly above about 28%, no sharp cut-off; inactive = mostly below about 43%; note: 0% is about no effect
CHX counter: affects cycloheximide protein synthesis inhibition readout, counter-screen | cell reporter, cycloheximide protein synthesis inhibition counterscreen | 300,000 compounds, 12% hits | max response, %; in the data active = max response mostly above about 13%, no sharp cut-off; inactive = mostly below about 14%; note: read at 38.3 µM for the half of the compounds with a filed dose; 0% is about no effect
SARS PLP yeast: blocks SARS-CoV papain-like protease in a yeast assay; S. cerevisiae expressing SARS-CoV PLpro, growth rescue; Potency, µM (top dose mostly 32.9 µM), without a hit: at the highest dose activity, positive = growth rescue, usual class: activators; 330,000 compounds, 0.19% hits; AID 485353; calls by dose curve; note: potency is the fitted concentration of half-maximal effect; 0% is about no effect; nearly all actives have a fitted effect of over 55% in size
NS1 inh: blocks influenza NS1 protein function; Potency, µM (series often up to 46.1 µM), for the others: at the highest dose activity, positive = more growth; 270,000 compounds, 0.4% hits; AID 2326; calls by dose curve; note: potency is the fitted concentration of half-maximal effect; actives are rising curves; nearly all actives have a fitted effect of over 50% in size
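Read-out: OD600 growth recovery of NS1-expressing budding yeast. Cells grown overnight at 30C in -URA glucose medium, washed, resuspended and diluted 1:100 in 2% galactose assay medium, pH 6.0. Same strain lacking NS1 served as positive control.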
Pf growth 48h: P. falciparum growth inhibition at 48 hours (one generation). Potency, µM (doses to about 28.7 µM), for inactives: top-dose activity change, negative = inhibition, usual class: inhibitors. P. falciparum luciferase growth in erythrocytes, 48 h. 310,000 compounds, 5.9% hits; note: potency is the fitted concentration of half-maximal effect; % is set by controls: 0 for no effect and ±100 for the full control effect
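Parasite viability was followed by luminescence of a genomically integrated firefly luciferase. Cultures held 0.1% parasitemia at 2% hematocrit (final), incubated under 5% CO2 at 37 C.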
Starred values were filed as active, the others as inactive. Shown are actives, neighbours in structure and some others; about 21% of the full set was active somewhere. Unless noted, calls come from the whole dose curve; as a rule, active = well fitted inhibition curve with a large enough effect; inconclusive = small, poorly fitted or top-dose-only effect, or another doubt; inactive = no such curve, though single readings can be large or run the other way.

`CCOc1ccccc1C(=O)Nc1cc(OC)ccc1OC` gave Pf growth 96h inconclusive, Shiga inhibitor -8.8, CHX counter -2.9, SARS PLP yeast -8.7%, NS1 inh -63.1% and Pf growth 48h -29.6%.
O=C(NCC1CCCO1)C(=O)N/N=C/c1ccccc1C(=O)O (stereo unspecified) was read as Pf growth 96h 10.4µM*, Shiga inhibitor 4.9, CHX counter -2.2, SARS PLP yeast 0.5%, NS1 inh 2.9% and Pf growth 48h 17.7%.
Screening COc1ccc(CNC(=O)COC(=O)CC(NC(N)=O)c2ccc(Cl)cc2)cc1OC (stereo unspecified) returned Pf growth 96h 14.8%, SARS PLP yeast -15.4% and Pf growth 48h -24.4%.
`COC(=O)C(C)Sc1nnc2n(-c3cccc(C)c3)c(=O)c3c4c(sc3n12)CCCC4` (stereo unspecified) gave Pf growth 96h 11.7µM*, Shiga inhibitor 1.6, CHX counter -2.0, SARS PLP yeast 3.8%, NS1 inh -4.6% and Pf growth 48h 10.4µM*.
CC(C)(C)SCCNC(=O)CN(c1ccccc1)S(=O)(=O)c1ccccc1 was read as Pf growth 96h inconclusive, Shiga inhibitor 1.3, CHX counter -4.1, SARS PLP yeast -0.1%, NS1 inh 6.9% and Pf growth 48h inconclusive.
`CCOC(=S)SCc1cn2ccccc2n1` gave Pf growth 96h -11.0%, Shiga inhibitor 42.3*, CHX counter 29.9*, SARS PLP yeast -2.3% and Pf growth 48h -2.9%.
`CC1CCCCN1CCNC(=O)C1CCCN(S(=O)(=O)c2cccc3nsnc23)C1` (stereo unspecified) gave Pf growth 96h 10.6%, Shiga inhibitor -4.8, CHX counter -2.1, SARS PLP yeast -0.9%, NS1 inh 5.0% and Pf growth 48h inconclusive.
`O=C(CSc1nc2cc(Cl)ccc2o1)c1cccs1` gave Pf growth 96h 2.5%, Shiga inhibitor 43.4, CHX counter 23.2*, SARS PLP yeast 16.6% and NS1 inh -12.9%.
COc1ccc(CNC(=O)c2cc(-c3ccccc3O)n[nH]2)cc1 was read as Shiga inhibitor 12.6, CHX counter 8.3, SARS PLP yeast 3.8%, NS1 inh inconclusive and Pf growth 48h -10.1%.
Screening CC(=O)OCC(NC(=O)C(COCc1ccccc1)NC(=O)OC(C)(C)C)C1OC(n2cc(F)c(=O)[nH]c2=O)C(OC(C)=O)C1OC(C)=O (stereo unspecified) returned Shiga inhibitor -6.9 and CHX counter -2.2.
Screening Cc1ccc(CNC(=O)CSc2ncccn2)cc1 returned Pf growth 96h -2.2%, Shiga inhibitor 43.5*, CHX counter 24.5*, SARS PLP yeast 6.0%, NS1 inh -0.2% and Pf growth 48h 60.9%.
For N/C(=N\OC(=O)Cc1cccs1)c1ccc([N+](=O)[O-])cc1 the results were Pf growth 96h 64.9%, Shiga inhibitor active, CHX counter 31.2*, SARS PLP yeast -47.9%, NS1 inh -9.4% and Pf growth 48h 34.5%.
Screening CCCNC(=O)c1ccc(CN2CCOCC2)cc1 returned Pf growth 96h inactive, Shiga inhibitor 28.4, CHX counter 7.1, SARS PLP yeast 0.9%, NS1 inh -0.9% and Pf growth 48h 31.0%.
`O=c1c2cc(F)ccc2sn1-c1ccccc1` gave Pf growth 96h 5.22µM*, SARS PLP yeast 4.4% and Pf growth 48h 4.15µM*.
NC(=O)Nc1ccc(C(=O)OCC(=O)N2CCc3ccccc3C2)cc1 was read as Pf growth 96h inconclusive, SARS PLP yeast 0.7% and Pf growth 48h -29.4%.
Fc1cccc(Nc2cc(-n3cccn3)ncn2)c1 was read as Pf growth 96h 80.1%, Shiga inhibitor 51.0*, CHX counter 48.8*, SARS PLP yeast -3.6%, NS1 inh -5.6% and Pf growth 48h 205.6%.
For CC(SC1=NCCS1)C(=O)Nc1nnc(-c2ccc(Cl)cc2)s1 (stereo unspecified) the results were Pf growth 96h 28.7%, Shiga inhibitor 28.5*, CHX counter 11.8*, SARS PLP yeast 2.9%, NS1 inh 0.3% and Pf growth 48h 15.0%.
For CCOc1ccc(Oc2cc(NC(=O)c3ccco3)cc([N+](=O)[O-])c2)cc1 the results were Pf growth 96h 1.65µM*, Shiga inhibitor 9.1, CHX counter -2.4, SARS PLP yeast -38.4%, NS1 inh -115.1% and Pf growth 48h 6.57µM*.

High-throughput results: PubChem, National Center for Advancing Translational Sciences (NCATS)
